Screens: PubChem BioAssay, several laboratories
A selection: hits, their analogues and other compounds. The true share with any hit is near 4%.
KCC2 mod = KCC2 cotransporter modulators, thallium flux, primary screen, cell-based, HEK293 KCC2, FluoZin-2 fluorescence, MLSMR. AID 1456, 2008. 190,000 compounds, 2.2% hits. B-score of Tl+ flux slope (higher = more flux/activation; lower = inhibition) at 10 µM. KCC2 cells, thallium flux FluoZin-2 fluorescence;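 active means thallium flux slope and its plate-corrected score both differing from the plate sample mean at a set confidence after two filtering rounds, in either direction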;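 further: slope of fluorescence scaled to starting intensity during 10 to 20 s after thallium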
ROMK primary = ROMK potassium channel modulators, primary screen, cell-based, thallium flux, MLSMR library; B-score at 10 µM; AID 1918, 2009; ATP-sensitive inward rectifier potassium channel 1 (Homo sapiens), P48048; Tet-inducible ROMK, thallium flux fluorescence; actives lie on both sides; 130,000 compounds, 2% hits;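 active means signal ratio slope over the read window, or its plate-corrected B-score, at least 3 SD from the plate mean, either direction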;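 further: B-score of the F/F0 ratio slope over 7 to 12 s after thallium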
Target sequence (P48048 whole entry, looked up): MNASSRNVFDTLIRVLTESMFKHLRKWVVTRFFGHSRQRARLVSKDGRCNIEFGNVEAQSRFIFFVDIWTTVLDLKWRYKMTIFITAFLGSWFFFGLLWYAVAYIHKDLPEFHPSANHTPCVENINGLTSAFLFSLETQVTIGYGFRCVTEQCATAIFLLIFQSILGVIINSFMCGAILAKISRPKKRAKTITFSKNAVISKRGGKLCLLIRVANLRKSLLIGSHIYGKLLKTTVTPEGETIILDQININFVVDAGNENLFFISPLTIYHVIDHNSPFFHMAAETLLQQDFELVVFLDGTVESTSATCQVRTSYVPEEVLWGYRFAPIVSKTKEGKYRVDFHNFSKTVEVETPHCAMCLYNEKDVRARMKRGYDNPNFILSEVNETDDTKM
Measles CPE = compounds protecting cells from measles virus cytopathic effect, primary screen, measles RdRp inhibitor project, single point, MLSMR library, absorbance; Measles virus-infected cells, CPE protection; protection (pct of control), % at 4 µM; 140,000 compounds, 1.5% hits; AID 841, 2007; in the data active means protection mostly above about 24%, no sharp cut-off; inactive means mostly below about 26%
HSV augment = enhancers of HSV replication in host cells, fold increase, host cell viability | HSV replication augmentation in cells | maximum fold increase | 220,000 compounds, 0.005% hits | AID 1956, 2009; in the data active means maximum fold increase above about 1.5; inconclusive means no clear call, values can overlap the other calls; tested in PC3 cells
Arbovirus inh = antivirals against arbovirus infection, primary screen, cell-based, full library, 10K replicate subset; arbovirus infection cell-based antiviral screen; inhibition, % at 10 µM; 200,000 compounds, 0.37% hits; in the data active means inhibition above about 30%
ROMK retest = ROMK channel modulator hit retest, confirmation, cell-based, thallium flux, duplicate, resupplied hits | normalized thallium flux (F/F0 slope) at 10 µM | fluorescence ratio; hits give low values | AID 1917, 2009 | shares compounds with ROMK primary | 3,000 compounds, 54% hits;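 active means Flux at 10 µM at least 3 SD below or above vehicle control mean in one or both replicates; inconclusive means no clear call, values can overlap the other calls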
A number is an active result.

Results for CCCCN(CC)c1nc(N)c(C#N)c(CC#N)c1C#N ?
KCC2 mod: inactive; ROMK primary: -3.08; Measles CPE: inactive; HSV augment: inactive; Arbovirus inh: inactive; ROMK retest: 0.0553

How did N#Cc1ccccc1OCC(=O)OCC(=O)N1CCN(C(=O)c2ccco2)CC1 do in these assays?
KCC2 mod: inactive; ROMK primary: inactive; HSV augment: inactive; Arbovirus inh: inactive

How did CCCCCCCn1c(=N)n(CC(=O)c2ccco2)c2ccccc21 do in these assays?
KCC2 mod: inactive; ROMK primary: -5.29; Measles CPE: inactive; HSV augment: inactive; Arbovirus inh: inactive; ROMK retest: 0.0534

What do the screens show for `COc1ccc(C2=NO[C@@H]3[C@@H]4C[C@@H]([C@H]5C(=O)N(C)C(=O)[C@@H]45)[C@H]23)cc1`?
KCC2 mod: inactive; Measles CPE: inactive; HSV augment: inactive; Arbovirus inh: inactive

How did Fc1ccc(-n2cc(-c3ccccc3)c3c(NN4CCOCC4)ncnc32)cc1 do in these assays?
KCC2 mod: inactive; ROMK primary: -4.2; Measles CPE: inactive; HSV augment: inactive; Arbovirus inh: inactive; ROMK retest: 0.048

Results for Clc1ccc(Cl)c(-c2ccc(/C=N/c3ncn[nH]3)o2)c1 ?
KCC2 mod: inactive; ROMK primary: inactive; Measles CPE: inactive; HSV augment: inactive; Arbovirus inh: inactive

What do the screens show for `Cc1c(/C(O)=C2\C(=O)C(=O)N(CCN(C)C)C2c2ccccc2)cnn1-c1ccccc1` (stereo unspecified)?
KCC2 mod: inactive; HSV augment: inactive; ROMK retest: inactive

What do the screens show for `CC(C)C(c1nnnn1Cc1ccccc1)N1CCN(Cc2ccc3c(c2)OCO3)CC1` (stereo unspecified)?
KCC2 mod: inactive; Measles CPE: inactive; HSV augment: inactive; Arbovirus inh: inactive; ROMK retest: 0.056

What do the screens show for `Cn1c(NCc2ccccc2Cl)nc2ccccc21`?
HSV augment: inactive; Arbovirus inh: inactive

Results for CCOC(=O)Cc1cc(=O)n2[nH]c(C(C)(C)C)cc2n1 ?
KCC2 mod: inactive; HSV augment: inactive

How did COC(=O)c1c(NC(=O)CSc2nnc(-c3ccco3)n2Cc2ccccc2)sc(C)c1C do in these assays?
KCC2 mod: inactive; ROMK primary: -3.1; Measles CPE: inactive; HSV augment: inactive; Arbovirus inh: inactive; ROMK retest: 0.065

What do the screens show for `Cc1ccc(/C=C/C(=O)OCC(=O)Nc2cccc(S(=O)(=O)N(C)C)c2)o1`?
KCC2 mod: inactive; ROMK primary: inactive; Measles CPE: inactive; HSV augment: inactive; Arbovirus inh: inactive

What do the screens show for `COc1ccc(C=C2c3ccccc3C(=O)c3ccccc32)c(OC)c1`?
KCC2 mod: inactive; ROMK primary: 2.8; HSV augment: inactive; ROMK retest: inactive

What do the screens show for `Nc1nc(Nc2cccc(F)c2)nc(NCc2ccco2)c1[N+](=O)[O-]`?
KCC2 mod: inactive; ROMK primary: inactive; HSV augment: inactive

How did Cc1ccc(-n2c3nc(=O)[nH]c(=O)c-3cc3cc([N+](=O)[O-])ccc32)cc1 do in these assays?
KCC2 mod: inactive; ROMK primary: -6.58; Measles CPE: inactive; HSV augment: inactive; Arbovirus inh: inactive; ROMK retest: 0.0383

How did C/C(Cn1nnc([N+](=O)[O-])n1)=N\NC(=O)c1cccc(Cl)c1 do in these assays?
KCC2 mod: inactive; ROMK primary: inactive; Measles CPE: inactive; HSV augment: inactive; Arbovirus inh: inactive

What do the screens show for `N#C/C(=C\c1cccc(Cl)c1)c1n[nH]c(Cn2cncn2)n1`?
KCC2 mod: inactive; ROMK primary: -2.6; Measles CPE: inactive; HSV augment: inactive; Arbovirus inh: inactive; ROMK retest: 0.053

What do the screens show for `CC(C)N1CCC(N2CCN(Cc3ccc(-c4ccc(Cl)cc4)o3)CC2CCO)CC1` (stereo unspecified)?
KCC2 mod: inactive; ROMK primary: -3.7; HSV augment: inactive; Arbovirus inh: inactive; ROMK retest: 0.064

Results for O=c1[nH]c(Nc2ccccc2)cc2cc(Br)ccc12 ?
HSV augment: inactive

Results for O=[N+]([O-])c1ccc(-c2ccc(/C=N/O)o2)cc1 ?
KCC2 mod: inactive; HSV augment: inactive

What do the screens show for `COc1ccc2cc(Br)ccc2c1CC(=O)NC1CC(C)(C)NC(C)(C)C1`?
ROMK primary: -2.9; Measles CPE: inactive; HSV augment: inactive; Arbovirus inh: inactive; ROMK retest: 0.067

Results for O=C(NC1CCCC1)C(c1ccncc1)N(Cc1ccccc1)C(=O)c1ccc(-c2ccccc2)[nH]1 (stereo unspecified) ?
KCC2 mod: inactive; ROMK primary: inactive; Measles CPE: inactive; HSV augment: inactive; Arbovirus inh: inactive

How did Cc1ccc(C)n1NC(=O)c1ccc(O)cc1 do in these assays?
KCC2 mod: inactive; ROMK primary: inactive; Measles CPE: inactive; HSV augment: inactive; Arbovirus inh: inactive

What do the screens show for `COc1ccc(Nc2nc3ccccc3c(=O)s2)c(OC)c1`?
KCC2 mod: inactive; ROMK primary: inactive; Measles CPE: inactive; HSV augment: inactive; Arbovirus inh: inactive

Results for CCOC(=O)N1CCC(N2CCCC(CO)(Cc3cccc(Cl)c3)C2)CC1 (stereo unspecified) ?
ROMK primary: inactive; HSV augment: inactive; Arbovirus inh: inactive

What do the screens show for `Cc1ccc(C2NC(=NCc3ccccc3)Nc3nc(C)cc(=O)n32)cc1` (stereo unspecified)?
KCC2 mod: inactive; ROMK primary: inactive; HSV augment: inactive

Results for COc1ccc(C(=O)/C(C#N)=N/Nc2ccccc2[N+](=O)[O-])cc1 ?
KCC2 mod: inactive; ROMK primary: 3.8; Measles CPE: inactive; HSV augment: inactive; Arbovirus inh: inactive; ROMK retest: inactive

Results for COc1ccc(C(Nc2ccc(S(=O)(=O)NCC3CCCO3)cc2)C(=O)NC(C)(C)C)cc1OC (stereo unspecified) ?
KCC2 mod: inactive; ROMK primary: inactive; HSV augment: inactive; Arbovirus inh: inactive

What do the screens show for `COc1ccc(CCN(CC(=O)NC2CCCC2)C(=O)Cn2nnc(-c3ccc(C)o3)n2)cc1OC`?
KCC2 mod: inactive; ROMK primary: inactive; HSV augment: inactive; Arbovirus inh: inactive

Results for O=Cc1ccc(-c2cccc([N+](=O)[O-])c2)o1 ?
KCC2 mod: inactive; HSV augment: inactive; ROMK retest: 0.101

Results for COc1ccc(OCC(=O)Nc2ccccc2C(=O)N2CCOCC2)cc1 ?
KCC2 mod: inactive; ROMK primary: 2.97; HSV augment: inactive; Arbovirus inh: inactive; ROMK retest: inactive

Results for Cc1ccc(N=C2NC(=O)/C(=C/c3cn(C)c4ccccc34)S2)cc1C ?
KCC2 mod: inactive; ROMK primary: -3.37; Measles CPE: inactive; Arbovirus inh: inactive; ROMK retest: inconclusive

How did CCCCN1C(=O)/C(=C/C=C2\SCCN2C)SC1=S do in these assays?
KCC2 mod: inactive; ROMK primary: -3.3; HSV augment: inconclusive; Arbovirus inh: inactive; ROMK retest: 0.052
